Assay outcomes deposited in PubChem by several laboratories.
GIRK2 activator = GIRK2 channel activators by thallium flux | HEK293 GIRK2/NPY4 cells, thallium flux fluorescence | 34,000 tested, under 10 active | P48051 | AID 1259324 | activation (% efficacy), % for hits at 37.5 µM;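 active = primary screen hit, no activity in plain HEK293 cells, and in GIRK2-only cells above 5% efficacy rising with concentration; inactive = the rest, including fluorescent compounds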;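 note: efficacy is normalized control-subtracted fluorescence 15 s after thallium addition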
GluA2 TARP mod = GluA2-stargazin AMPA receptor complex modulation. HEK293 GluA2+stargazin, membrane potential dye (FDSS), glutamate EC50; hits were called plate by plate, in both directions. calls only at 30 µM. hit rate 3.5% among 40,000;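 active = any of four per-well response measures lying three or more SD from its plate-wide compound average, in either direction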
Target sequence (O88602 whole entry, looked up): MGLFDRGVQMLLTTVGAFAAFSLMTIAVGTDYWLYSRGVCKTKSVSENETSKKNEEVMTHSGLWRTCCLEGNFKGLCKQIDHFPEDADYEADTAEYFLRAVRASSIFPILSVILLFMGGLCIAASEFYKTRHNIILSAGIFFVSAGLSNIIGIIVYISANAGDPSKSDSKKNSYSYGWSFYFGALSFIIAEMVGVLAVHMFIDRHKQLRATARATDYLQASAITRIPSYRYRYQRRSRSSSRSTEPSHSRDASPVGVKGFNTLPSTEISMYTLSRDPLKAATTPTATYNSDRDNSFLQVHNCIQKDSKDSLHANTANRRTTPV
Target sequence (P19491 whole entry, looked up): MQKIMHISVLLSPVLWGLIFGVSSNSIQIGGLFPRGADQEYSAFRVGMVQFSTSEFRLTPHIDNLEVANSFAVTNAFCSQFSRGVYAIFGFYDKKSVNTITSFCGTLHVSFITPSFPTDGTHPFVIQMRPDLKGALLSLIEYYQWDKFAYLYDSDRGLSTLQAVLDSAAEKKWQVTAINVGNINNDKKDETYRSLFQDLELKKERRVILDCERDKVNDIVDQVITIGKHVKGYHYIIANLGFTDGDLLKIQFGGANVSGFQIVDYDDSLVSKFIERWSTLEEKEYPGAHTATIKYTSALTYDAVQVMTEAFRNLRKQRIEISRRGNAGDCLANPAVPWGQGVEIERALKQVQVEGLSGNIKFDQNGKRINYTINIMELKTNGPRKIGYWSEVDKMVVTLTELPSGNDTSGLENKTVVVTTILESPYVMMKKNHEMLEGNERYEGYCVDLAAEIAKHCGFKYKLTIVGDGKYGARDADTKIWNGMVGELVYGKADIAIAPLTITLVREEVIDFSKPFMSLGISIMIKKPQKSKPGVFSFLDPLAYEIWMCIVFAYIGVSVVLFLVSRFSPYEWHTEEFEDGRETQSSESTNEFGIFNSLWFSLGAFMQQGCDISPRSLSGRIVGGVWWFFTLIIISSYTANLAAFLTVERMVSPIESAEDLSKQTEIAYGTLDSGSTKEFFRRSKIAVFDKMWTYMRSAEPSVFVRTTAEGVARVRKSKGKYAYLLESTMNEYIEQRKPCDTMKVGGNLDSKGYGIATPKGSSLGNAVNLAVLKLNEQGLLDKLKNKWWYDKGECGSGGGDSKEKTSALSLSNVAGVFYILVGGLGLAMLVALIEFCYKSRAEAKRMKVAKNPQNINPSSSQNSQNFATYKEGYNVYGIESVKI
* hit, by the source's call; i = inactive; . = no result shown; + = active, no number. This excerpt belongs to a sample that is enriched for hits.

SMILES	GIRK2 activator	GluA2 TARP mod
CC(C)(C)N1CC(c2nc3ccccc3n2CCOc2ccccc2)CC1=O (stereo unspecified)	.	i
COc1cc(OC)cc(C(=O)N2CCN(c3ccc(-c4ccncc4)nn3)CC2)c1	i	+
O=C(CSc1nc(=O)n(CCO)c2c1CCC2)Nc1nc2ccccc2s1	i	i
Cc1ccsc1C(O)CNC(=O)Cc1ccccc1Cl (stereo unspecified)	i	i
O=C(Cc1ccc(F)cc1)NCC(c1ccc(F)cc1)N1CCOCC1 (stereo unspecified)	.	i
COc1ccc(NC(=O)Cc2ccc(SC)cc2)cc1	.	i
COc1cc(C(=O)Nc2c(C(C)C)cccc2C(C)C)cc(OC)c1OC	i	+
CC(C)c1nnc(C2CCN(S(=O)(=O)c3cccnc3)CC2)o1	i	i
CCCCc1ccc(-n2c(C)cn3c4c(=O)n(CC(N)=O)c(=O)n(C)c4nc23)cc1	.	i
Cc1cc(=O)[nH]c(-n2nc(C)c(CCC(=O)NCc3ccccc3Cl)c2C)n1	i	i
COc1cn(-c2ccc(F)cc2)nc1C(=O)NCc1cccs1	i	i
COc1ccc(F)cc1S(=O)(=O)Nc1ccc(-c2ccc(=O)n(C)n2)cc1	i	i
CCOc1ccc2ccccc2c1C(=O)NCCOc1ccccc1	i	+
NC(=O)c1ccc(NC(=O)CN2C(=O)c3ccccc3S2(=O)=O)cc1	i	i
CCCS(=O)(=O)N1CCN(c2ccc3nnc(C4CC4)n3n2)CC1	i	i
CNC(=O)C(=O)NCC1(c2cccs2)CCCC1	i	.
Cc1ccc(C)c(Cn2c(=O)c3c(nc4n(CC(C)C)c(C)cn34)n(C)c2=O)c1	i	i
CCCN(CCC)S(=O)(=O)c1ccc(C(=O)Nc2ccccc2OC)cc1	.	+
CCc1cccc2sc(N3CCN(C(=O)CS(=O)(=O)Cc4ccccc4)CC3)nc12	i	i
COC1CCN(S(=O)(=O)c2cc(F)ccc2F)CC1	i	i
COC(=O)C1CCN(C(=O)c2cc3c(=O)n(C)c(=O)n(C)c3s2)CC1	i	i
CN(C)S(=O)(=O)N1CCC(COCc2ccc(Cl)cc2)CC1	i	+
COc1cc(NC(=O)c2cc([N+](=O)[O-])ccc2Cl)ccc1N1CCCCC1=O	i	i
CCOC(=O)C1CCN(C(=S)Nc2ccccc2OC)CC1	.	+
CCCC(CCC)C(=O)N1CCN(c2nccn2C)CC1	i	.
SMILES	GIRK2 activator	GluA2 TARP mod
Cc1ccc(NC(=O)C(=O)NCC2CCN(C(=O)NC(C)(C)C)CC2)cc1C	i	i
COCCn1c(=O)c2c(nc3n2CC(C)CN3c2ccc(Br)cc2)n(C)c1=O (stereo unspecified)	.	+
Cc1ccc(C)c(Cn2nc(-c3ccc(Cl)cc3)ccc2=O)c1	i	i
COc1ccc(C)c2sc(N(CCN3CCOCC3)C(=O)c3ccc(C)cc3)nc12	.	i
COc1cccc(C(=O)N2CCN(c3ncnc4c3nnn4-c3ccccc3)CC2)c1	.	i
CN1CCN(NC(=O)C(=O)Nc2ccc3c(c2)OCCO3)CC1	.	+
O=C(NCc1n[nH]c(=O)c2ccccc12)c1cccc(-n2cnnn2)c1	i	+
Cc1cccc(C)c1N1CCN(C(=O)c2ccc3c(c2)OCO3)CC1	.	+
CCN1C(=O)N(c2cc(C)ccc2C)C2CS(=O)(=O)CC21 (stereo unspecified)	i	i
O=c1oc(-c2cccnc2)nc2ccc(Br)cc12	i	i
CC(=O)c1ccc(NC(=O)CSc2ncc(S(=O)(=O)c3ccc(Cl)s3)c(N)n2)cc1	i	i
COc1ccc(OCCCC(=O)Nc2cccc(Br)c2)cc1	i	i
C=CCN1CC(c2nc3ccccc3n2Cc2ccc(C(C)(C)C)cc2)CC1=O (stereo unspecified)	.	i
CSc1ccc(-c2noc(CSc3nc4ccccc4c(=O)n3Cc3ccco3)n2)cc1	.	i
Cc1nc2cc(NC(=O)Cn3nc(-c4ccc5c(c4)OCO5)ccc3=O)ccc2s1	.	i
COc1nn(C)cc1C(=O)Nc1ccc2c(c1)N(C(=O)c1ccco1)CC2	i	+
Cc1ccc(S(=O)(=O)NCc2cccnc2)c(C)c1N(C)S(=O)(=O)c1ccc(Cl)cc1	i	+
CN(C)S(=O)(=O)c1ccc(C(=O)Nc2nnc(-c3ccc(Br)s3)o2)cc1	i	i
COc1ccc(-c2noc(C3CCN(S(=O)(=O)c4ccc(C)cc4)CC3)n2)cc1	i	+
Cc1ccc(OC(=O)N2CCOCC2)c(C(=O)/C=C/c2ccccc2Cl)c1	.	i
COc1ccccc1CCNC(=O)CC1CCCCN1S(=O)(=O)c1ccc(Cl)cc1 (stereo unspecified)	.	+
C=CCN1CC(c2nc3ccccc3n2Cc2ccc(C(C)C)cc2)CC1=O (stereo unspecified)	.	i
O=C(CCCS(=O)(=O)c1ccc(Cl)cc1)Nc1ccc([N+](=O)[O-])cc1	.	+
O=C(Nc1sc2ccccc2c(=O)c1-c1ccc(Br)cc1)c1ccco1	i	i
COc1ccccc1-c1nnc(NC(=O)Cc2ccc(SC)cc2)o1	.	i
SMILES	GIRK2 activator	GluA2 TARP mod
Cc1cc(C)cc(OCCNC(=O)c2cccs2)c1	i	i
Cn1c(=O)c2cc(C(=O)NCCCCO)sc2n(C)c1=O	i	+
Cn1c(=O)[nH]c(=O)c2c1nc(NCCCN1CCOCC1)n2CC(O)c1ccccc1 (stereo unspecified)	.	i
CCCCOc1ccc(C(=O)N2CCN(CCNC(=O)c3ccsc3)CC2)cc1	i	i
COc1ccc(S(=O)(=O)NCC2(O)CCOCC2)cc1OC	i	.
CCOC(=O)c1c(NC(=O)COc2ccc(Cl)cc2)sc2c1CCN(Cc1ccccc1)C2	.	+
COc1cccc(C(CNC(=O)COc2ccccc2)N2CCOCC2)c1 (stereo unspecified)	i	+
Cc1cccc(NS(=O)(=O)c2ccc(CN3C(=O)c4ccccc4C3=O)cc2)c1C	.	i
COc1cc(/C=C/c2ccc3cccc(O)c3n2)ccc1OCc1ccccc1	.	i
COc1ccccc1NC(=O)C(=O)NCC(c1ccco1)N(C)C (stereo unspecified)	i	i
Cc1cc(S(=O)(=O)N2CCCN(CCn3cccn3)CC2)c(Cl)cc1Cl	i	i
O=S(=O)(NCC(O)(c1ccccc1)C(F)(F)F)c1ccccc1Cl (stereo unspecified)	i	i
COc1ccc(S(=O)(=O)NCC(O)(c2ccccc2)C(F)(F)F)cc1Cl (stereo unspecified)	i	+
COc1ccc(CN2C(=O)C3(OCCCO3)c3ccccc32)cc1OC	.	i
O=C(CCN1C(=O)c2ccccc2S1(=O)=O)Nc1nccs1	i	i
Cc1ccc(C)c(S(=O)(=O)NCCOc2ccc3nnc(C)n3n2)c1	i	i
O=S(=O)(NC1(c2nc(-c3cnccn3)no2)CCCCC1)c1ccc(F)c(Cl)c1	i	+
CN(C)c1ccc(/C=C2\SC(=S)N(c3ccc(O)cc3)C2=O)cc1	.	+
CCN(CC)CCNC(=O)c1ccc2c(=O)n(Cc3ccccc3Cl)c(=S)[nH]c2c1	i	i
CS(=O)(=O)c1ccc2nc(NC(=O)c3ccc(=O)n(Cc4c(F)cccc4Cl)c3)sc2c1	i	i
